Screens from PubChem.
ST2 inh: blocks human ST2 binding to IL-33; inhibition, % for hits at 17 µM; Q01638; AID 1259354; AlphaLISA ST2-Fc/biotin-IL-33 interaction, 1 h; hit rate 2.3% among 78,000; in the data active means inhibition above about 30%
Target sequence (Q01638 whole entry, looked up): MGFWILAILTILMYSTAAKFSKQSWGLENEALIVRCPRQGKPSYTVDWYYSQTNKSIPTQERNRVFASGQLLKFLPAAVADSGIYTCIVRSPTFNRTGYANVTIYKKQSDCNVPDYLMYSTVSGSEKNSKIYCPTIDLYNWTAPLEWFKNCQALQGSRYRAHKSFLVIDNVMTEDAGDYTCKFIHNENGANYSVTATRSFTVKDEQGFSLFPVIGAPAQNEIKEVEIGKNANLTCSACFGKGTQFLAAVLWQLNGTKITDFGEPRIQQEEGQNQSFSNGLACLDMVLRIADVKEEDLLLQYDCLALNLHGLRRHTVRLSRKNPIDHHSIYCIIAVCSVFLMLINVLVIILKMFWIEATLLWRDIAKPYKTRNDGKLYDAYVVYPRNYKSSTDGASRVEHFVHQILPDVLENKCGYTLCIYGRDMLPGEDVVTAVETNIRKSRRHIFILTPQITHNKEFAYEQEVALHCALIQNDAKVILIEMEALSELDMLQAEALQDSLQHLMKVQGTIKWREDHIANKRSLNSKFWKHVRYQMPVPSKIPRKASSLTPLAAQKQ
The depositor's hits bear a star; i = inactive; ! = a repeat was not active. This is one part of a sample in which hits are shown more often than they occur.

SMILES | ST2 inh
CCOC(=O)c1[nH]c2ccccc2c1NC(=O)c1c(OCC)ccc2ccccc12 | i
COc1cccc(C2CCN2C(=O)Nc2n[nH]c(CCc3ccccc3)n2)c1 (stereo not drawn) | i
C=CCn1c(SCC(=O)Nc2ccccc2[N+](=O)[O-])nc2sc(CC)cc2c1=O | 30%*
Cc1ccc(-n2c(SCc3ccccc3)nc3c(c2=O)SCC3)cc1 | 30%*!
Cc1ccccc1SC1CCN(C(=O)c2cn(CC3CCCO3)nn2)CC1 (stereo not drawn) | i
CCO[C@H]1COC[C@@H]1n1cc(-c2ccc3c(c2)OCCO3)nn1 | i
Cc1cc(C)[n+]2nc([S-])sc2n1 | i
CCN1CC(CN(C)C(=O)CCc2nnc(C3(c4ccc(Cl)cc4)CCC3)o2)CC1=O (stereo not drawn) | i
O=C(CN1C(=O)c2ccccc2C1=O)Nc1ncn[nH]1 | i
O=C1C=C(c2ccccc2)C[C@H](c2cccs2)[C@H]1n1nnc([N+](=O)[O-])n1 | 33%*
O=c1cc(CO)oc(C(Nc2ccccn2)c2ccc3c(c2)OCO3)c1O (stereo not drawn) | i
Nc1ccc(N)c2c1C(=O)c1c(N)ccc(N)c1C2=O | 94%*
OCC(O)CSc1nc2ccccc2[nH]1 (stereo not drawn) | i
COc1cccc(NC(=O)c2cnc3n(c2=O)CCS3)c1 | i
Cc1nn(C)c(C)c1C(=O)O | i
Cc1ccc(Nc2cc(C)nc(N3CCN(S(=O)(=O)c4ccc(C)cc4)CC3)n2)cc1 | i
Cc1ccc(Cn2c(CNC(=O)Cc3cccs3)nc3cccnc32)cc1 | i
N#Cc1ccc(Oc2ccc(C(=O)c3ccccc3)cc2)cc1C#N | i
c1csc(C2=NN3C(C2)c2ccccc2OC32CCCC2)c1 (stereo not drawn) | i
Cn1c(=O)cc(SCC(=O)NC2CC2)c2ccc(Cl)cc21 | i
OC(COc1ccc(C2CCCCC2)cc1)CN1CCCCC1 (stereo not drawn) | i
COc1cccc(NC2=C(N3CCOCC3)C(=O)c3ccccc3C2=O)c1 | 71%*
CCOC(=O)c1sc(NC(=O)COc2ccccc2Br)nc1C | i
CC(=O)CSc1nc(-c2cccs2)cc(C(F)(F)F)c1C#N | i
COc1cccc(-c2ncnn2-c2sc3c(c2C#N)CCCCC3)c1OC | i
SMILES | ST2 inh
O=C(c1cccc(F)c1)N1CCN(c2ccc([N+](=O)[O-])c(NCc3ccccc3)c2)CC1 | 36%*
COCc1cc(C)nc2sc(C(=O)c3ccccc3)c(N)c12 | i
Cc1ccc(C(=O)c2ccc(Cl)cc2)c(N2CCCCC2)n1 | i
COc1cc(C(=O)N2CCC(C(=O)Nc3cccc(C)c3C)CC2)cc(OC)c1OC | i
Cn1c(=O)c2c(nc(N3CCCCC3)n2CCSc2nc3ccccc3o2)n(C)c1=O | 36%*!
O=C(NCc1ccccc1)N1Cc2[nH]cnc2C[C@H]1c1nc(-c2ccc3c(c2)OCO3)no1 | i
COc1cc2oc(-c3ccccc3)cc(=O)c2c(O)c1OC | i
O=C(CNS(=O)(=O)c1cccs1)N1C[C@@H]2C3CCC(CC3)[C@@H]2C1 | i
COc1ccc(C(=O)N2CCC(C(=O)Nc3ccccc3Br)CC2)cc1 | i
COc1ccc(C(=O)N2CC[C@H](CO)[C@H](O)C2)c(C)c1 | i
Cc1ccc(C(=O)Nc2ccc(NC(=O)CC3CNCCO3)cc2)o1 (stereo not drawn) | i
COCCNC(=O)c1cc(=O)[nH]c2ccc(S(=O)(=O)N3CCCC3)cc12 | i
CC1=N/C(=C\c2ccc(Br)cc2)C(=O)O1 | i
COc1ccc(-c2nnc([C@H]3CCN(Cc4ccco4)C3)o2)cc1 | i
COc1ccc(Br)cc1/C=C1\C(=O)N(c2cccc(Cl)c2)N=C1C | i
O=C(NC1CCCCC1)c1ccc(Cl)cc1 | i
CC1=NN(c2ccc(Cl)c(Cl)c2)C(=O)/C1=C/c1ccc(C)c([N+](=O)[O-])c1 | i
Cc1nnc(SCC(=O)Nc2ccc(Cl)cc2)s1 | i
O=C(Nc1ccc(Oc2ccccc2)nc1)C1CCN(C(=O)[C@@H]2C[C@@H]3C=C[C@H]2C3)CC1 | i
CCOc1ccc(/C=c2\sc3n(c2=O)CN(c2ccc4c(c2)OCO4)CN=3)cc1 | 31%*
COc1cc(Cn2ccnc2C2CCN(C)CC2)cc(OC)c1OC | i
O=C(CCCCCN1C(=O)c2ccccc2C1=O)Nc1cccc(C(F)(F)F)c1 | i
CCCOC(=O)C1=C(C)NC2=C(C(=O)C(C(=O)OC)C(C)C2)C1c1ccccc1Br (stereo not drawn) | i
NC(=O)c1ccccc1NC(=O)CCC1CCCCC1 | i
CC(C)Oc1ccc2c(=O)c(-c3ccccc3F)coc2c1 | i
SMILES | ST2 inh
COc1cc(N2C(=O)C3C4C=CC(C4)C3C2=O)c(OC)cc1Cl (stereo not drawn) | i
CC(C)=CCCC(C)CN1CCN(CCOCCO)CC1 (stereo not drawn) | i
CCN(CC)c1ccc(C=NS(=O)(=O)c2ccc(C)cc2)cc1 | i
CCCc1nc(C)cc(-c2ccc(F)c(CO)c2)n1 | i
CC(=O)N(CN1C(=O)c2ccccc2S1(=O)=O)CN1C(=O)c2ccccc2S1(=O)=O | i
CCOc1ccc(C2=C/C(=C/c3ccccc3OC)C(=O)O2)cc1 | 46%*
COc1cc(NS(=O)(=O)c2ccc(Cl)cc2)c(OC)cc1NC(=O)c1ccccc1 | i
CC(=O)Nc1ccc(S(=O)(=O)N2CCC(n3c(Cc4ccccc4)nc4cccnc43)CC2)cc1 | i
COc1ccc2cc3cc(C(=O)NCCCN4CCCC4)oc3nc2c1 | 33%*!
O=C(NCc1cccs1)c1cc(-c2ccc(Cl)s2)nc2ccccc12 | 30%*!
Cc1ccc(C)c(CN2C(=O)CSc3ccc(C(=O)NCCCN4CCOCC4)cc32)c1 | i
Cc1nc2n(C)c3ccccc3n2c1C(=O)OCCN1CCCCC1 | i
O=C(c1ccc(NCc2cccnc2)nc1)N1CCCC(c2ccccc2)CC1 (stereo not drawn) | i
CCc1cccc(OCCCN2CCN(C)CC2)c1 | i
Cc1cc(=O)n2ccc([N+](=O)[O-])c(O)c2n1 | i
Cc1ccc(-c2ccccc2)n1-c1ccc(F)cc1 | i
O=C(CSc1nnc2c3ccccc3n(CCc3ccccc3)c2n1)N1CCOCC1 | 33%*
CCSc1nc2c(c(=O)[nH]1)C(c1ccc(N(C)C)cc1)C1=C(CCCC1=O)N2 (stereo not drawn) | i
N#Cc1c(C(F)(F)F)cc(-c2cccs2)nc1SCC(=O)Nc1ccc([N+](=O)[O-])cc1 | 38%*
Cc1ccc(-n2c(SCC(=O)N3CCc4ccccc43)nc3c(c2=O)SCC3)cc1 | 97%*!
COc1ccc(/C=C(/NC(=O)c2cccs2)C(=O)NC(C)(C)C)cc1OC | i
CC(=O)Nc1sc2c(c1C#N)CCC2 | i
Cc1ccc(N2C(=O)C3C4C=CC(O4)C3C2=O)cc1[N+](=O)[O-] (stereo not drawn) | i
COc1ccccc1CN1C(=O)O[C@@H]2CN(C(=O)C(=O)c3ccco3)C[C@@H]21 | i
Cc1nc(CCC(=O)N2CCCC(CCc3ccc(F)c(F)c3)C2)n[nH]1 (stereo not drawn) | i
COc1ccc(/C(N)=N\OC(=O)c2ccc3c(c2)OCO3)cc1OC | i
Nc1nonc1-c1noc(COc2ccc(F)cc2)n1 | i
Cc1ccnc(NC(c2ccc(N(C)C)cc2)c2ccc3cccnc3c2O)c1 (stereo not drawn) | 32%*
Cc1ccc(NC(=O)Cn2c(-c3ccc4c(c3)OCO4)cn(-c3ccccc3)c2=O)cc1 | 31%*
